Assay results from the supplement of paper PMC9262897, “Low-cost anti-mycobacterial drug discovery using engineered E. coli” (Nature Communications, 2022).
Where a name gives a salt, the structure may show the parent alone. ± gives the standard deviation of the averaged measurements.

These molecules were tested on E. coli TESEC Alr+ wild-type control (assay: growth (OD600 after 10 h); higher = more growth (less inhibition)). Conditions: compound 0.1 mM; raw OD600 reference: median of DMSO wells 0.49, cell-free background 0.052.
Protocol: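 TESEC Mtb Alr E. coli (ΔaraC ΔtolC ΔentC Δalr ΔdadX, arabinose-inducible Mtb Alr) or the Alr+ wild-type control strain, grown in defined M9-fructose medium without D-alanine in 96-well plates with Prestwick library compounds at 0.1 mM and 1% DMSO. Low Alr induction is 0.1 µM arabinose and high induction is 10 mM arabinose.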
Molecule CCCc1nc(C)c2c(=O)nc(-c3cc(S(=O)(=O)N4CCN(CC)CC4)ccc3OCC)[nH]n12 [Vardenafil] has a growth of 0.55 ± 0.11.
c1cnc(N2CCN(Cc3ccc4c(c3)OCO4)CC2)nc1 [Piribedil hydrochloride] showed a growth of 0.512 ± 0.077.
NCCCC(O)(P(=O)(O)O)P(=O)(O)O [Alendronate sodium] showed a growth of 0.514 ± 0.051.
In the case of O=C1CCc2ccc(OCCCCN3CCN(c4cccc(Cl)c4Cl)CC3)cc2N1 [Aripiprazole], the growth is reported as 0.418 ± 0.077.
OCCN(CCO)c1nc(N2CCCCC2)c2nc(N(CCO)CCO)nc(N3CCCCC3)c2n1 [Dipyridamole] showed a growth of 0.0816 ± 0.027.
In the case of CCN(CC)CCOC(=O)C(Cc1cccc2ccccc12)CC1CCCO1 (stereo not given) [Nafronyl oxalate], the growth is reported as 0.464 ± 0.015.
CCN(CCO)CCCC(C)Nc1ccnc2cc(Cl)ccc12 (stereo not given) [Hydroxychloroquine sulfate] showed a growth of 0.54 ± 0.024.
Clc1ccc(C(Cn2ccnc2)OCc2ccsc2Cl)c(Cl)c1 (stereo not given) [Tioconazole] gave a growth of 0.0501 ± 0.00075.
Molecule CC(=O)CC(c1ccccc1)c1c(O)c2ccccc2oc1=O (stereo not given) [Warfarin] has a growth of 0.492 ± 0.081.
For CC(C(=O)O)c1ccc(C(=O)c2ccccc2)s1 (stereo not given) [Tiaprofenic acid], the growth was 0.502 ± 0.059.
CC1(C)O[C@@H]2C[C@H]3[C@@H]4C[C@H](F)C5=CC(=O)C=C[C@]5(C)[C@H]4[C@@H](O)C[C@]3(C)[C@]2(C(=O)CO)O1 [Flunisolide] gave a growth of 0.418 ± 0.031.
CC1=C(/C=C/C(C)=C/C=C/C(C)=C\C(=O)O)C(C)(C)CCC1 [Isotretinoin] showed a growth of 0.425 ± 0.028.
Molecule CN1CCCCC1CCN1c2ccccc2Sc2ccc([S+](C)[O-])cc21 (stereo not given) [Mesoridazine besylate] has a growth of 0.568 ± 0.023.
Molecule COc1cc([C@@H]2c3cc4c(cc3[C@@H](O[C@@H]3O[C@@H]5CO[C@@H](C)O[C@H]5[C@H](O)[C@H]3O)[C@H]3COC(=O)[C@H]23)OCO4)cc(OC)c1O [Etoposide] has a growth of 0.142 ± 0.0036.
CC(C)(C)NCC(O)c1ccc(O)c(CO)c1 (stereo not given) [Salbutamol] showed a growth of 0.528 ± 0.092.
With OCCN1CCN(CCCN2c3ccccc3C=Cc3ccccc32)CC1 [Opipramol dihydrochloride] the growth was 0.464 ± 0.013.
For CC1CCc2cc(F)cc3c(=O)c(C(=O)O)cn1c23 (stereo not given) [Flumequine], the growth was 0.0527 ± 0.00046.
NS(=O)(=O)c1cc(C(=O)O)cc(N2CCCC2)c1Oc1ccccc1 [Piretanide] gave a growth of 0.444 ± 0.0057.
Molecule C[C@H](CCC(=O)O)[C@H]1CC[C@H]2[C@@H]3[C@@H](O)C[C@@H]4C[C@H](O)CC[C@]4(C)[C@H]3CC[C@]12C [Urosiol] has a growth of 0.406 ± 0.011.
In the case of C[C@]12CCC(=O)C=C1C=C[C@@H]1[C@@H]2CC[C@@]2(C)[C@H]1CC[C@@]21CCC(=O)O1 [Canrenone], the growth is reported as 0.282 ± 0.014.
Nc1ncnc2c1ncn2[C@@H]1O[C@H](CO)[C@@H](O)[C@@H]1O [Vidarabine] showed a growth of 0.535 ± 0.069.
C=CC1=C(C(=O)O)N2C(=O)[C@@H](NC(=O)/C(=N\O)c3csc(N)n3)[C@H]2SC1 [Cefdinir] showed a growth of 0.0483 ± 0.0014.
CCCCCN(CCCCC)C(=O)C(CCC(=O)O)NC(=O)c1ccc(Cl)c(Cl)c1 (stereo not given) [Lorglumide sodium salt] showed a growth of 0.104 ± 0.002.
CC1(C)O[C@@H]2C[C@H]3[C@@H]4C[C@H](F)C5=CC(=O)C=C[C@]5(C)[C@@]4(F)[C@@H](O)C[C@]3(C)[C@]2(C(=O)CO)O1 [Fluocinolone acetonide] gave a growth of 0.591 ± 0.015.
For CCCNCC(O)COc1ccccc1C(=O)CCc1ccccc1 (stereo not given) [Propafenone hydrochloride], the growth was 0.452 ± 0.022.
Work on COc1cc2nc(N3CCN(C(=O)c4ccco4)CC3)nc(N)c2cc1OC [Prazosin hydrochloride] yielded a growth of 0.498 ± 0.007.
CN1C(=O)OC(C)(C)C1=O [Trimethadione] gave a growth of 0.553 ± 0.073.
Work on COC(=O)Nc1nc2cc(Sc3ccccc3)ccc2[nH]1 [Fenbendazole] yielded a growth of 0.56 ± 0.072.
In the case of Oc1c(I)cc(Cl)c2cccnc12 [Clioquinol], the growth is reported as 0.0685 ± 0.0091.
CC(C)OC(=O)C(C)(C)Oc1ccc(C(=O)c2ccc(Cl)cc2)cc1 [Fenofibrate] gave a growth of 0.469 ± 0.026.
Molecule Cc1cc2c(s1)Nc1ccccc1N=C2N1CCN(C)CC1 [Olanzapine] has a growth of 0.502 ± 0.029.
For Cc1ccccc1C(OCCN(C)C)c1ccccc1 (stereo not given) [Orphenadrine hydrochloride], the growth was 0.463 ± 0.043.
Work on CCCCC(C)(O)C/C=C/[C@H]1[C@H](O)CC(=O)[C@@H]1CCCCCCC(=O)OC (mixture of isomers) [Misoprostol] yielded a growth of 0.518 ± 0.094.
COC(=O)C1=C(C)NC(C)=C(C(=O)OC)C1c1ccccc1[N+](=O)[O-] [Nifedipine] showed a growth of 0.447 ± 0.017.
Molecule C[C@H]1NC(=O)NC1=O [Methylhydantoin-5-(D)] has a growth of 0.607 ± 0.018.
Work on CCOC(=O)C(C)(C)Oc1ccc(Cl)cc1 [Clofibrate] yielded a growth of 0.609 ± 0.065.
NS(=O)(=O)c1cc2c(cc1Cl)NC(CC1CCCC1)NS2(=O)=O (stereo not given) [Cyclopenthiazide] showed a growth of 0.513 ± 0.035.
Nc1nc(=O)c2c([nH]1)NC[C@@H](CNc1ccc(C(=O)N[C@@H](CCC(=O)O)C(=O)O)cc1)N2C=O [Folinic acid calcium salt] gave a growth of 0.567 ± 0.12.
In the case of CN(C)CCN(Cc1ccccc1)c1ccccn1 [Tripelennamine hydrochloride], the growth is reported as 0.537 ± 0.091.
In the case of OC(CCCN1CCCCC1)(c1ccccc1)c1ccccc1 [Diphenidol hydrochloride], the growth is reported as 0.48 ± 0.034.
